The values below come from PubChem BioAssay AID1566 (Sanford-Burnham Center for Chemical Genomics, 2009).

SMILES strings stand for the structures. Values joined by “and” are separate entries in the source; they are usually repeats but may differ in a detail not shown here. Identical values can stand only once. About 1,800 (0.62%) of roughly 290,000 compounds were called active. No stated cut-off is given here; in the data, active means inhibition above about 50%; inactive means the rest. What follows is part of a selection rich in actives, with near analogues and random picks from the rest.

The inhibition is the drop in the measured response relative to a control, in per cent.

This test in a line: NOD2 signaling inhibitors, cell-based, luminescence, uHTS, HEK293 (AID 1566). Conditions: HEK293 NOD2/NF-kB luciferase reporter, at 4 µM, hits give high values. In general terms: A reporter such as luciferase makes a cellular process visible.
`CCOC(=O)/C(C#N)=C1/SC(CC)C(=O)N1c1ccc(Br)cc1` (configuration not stated): the inhibition is -8.1% (inactive).

Regarding `CCN(CC)c1ccc(/C=N/NC(=O)C(O)(c2ccccc2)c2ccccc2)o1`, the inhibition was 3.6% (inactive).

As to `O=C(Nc1cccc(Cl)c1)c1ccc2c(c1)OCCO2`, the inhibition is -169% (inactive).

On to `COc1ccc(CC(=O)Nc2ccc3c(c2)CCC3)cc1`, for which the inhibition was 13.2% (inactive).

Turning to `CC(=O)NC1=C(NC2CCS(=O)(=O)C2)C(=O)c2ccccc2C1=O` (configuration not stated), the inhibition is 5.3% (inactive).

As to `CNC(=O)CN(c1cc([N+](=O)[O-])ccc1OC)S(C)(=O)=O`, the inhibition is 12.6% (inactive).

For the compound `Cc1cccc(Oc2ccc(N)cc2)c1`, the inhibition is -4% (inactive).

As to `CCC(C(=O)NC1CCCC1)N(C(=O)Cn1nnc(-c2ccc(C)o2)n1)c1cccc(O)c1` (configuration not stated), the inhibition is 8.2% (inactive).

As for `COCCn1c(C)cc(C(=O)COC(=O)c2ccccc2Br)c1C`, the inhibition is 68.7% (active).

Consider `Cc1cccnc1NC(=O)c1cccc(S(=O)(=O)N2CCCc3ccccc32)c1`, for which the inhibition was 0.8% (inactive).

On to `Cc1ccc(NC(=S)N(C)C)cc1C`, for which the inhibition was -14.4% (inactive).

As for `O=C(Cc1ccc([N+](=O)[O-])cc1)N/N=C/c1ccc([N+](=O)[O-])o1`, the inhibition is 33.1% (inactive).

As to `Cc1ccc(C(=O)Nc2cccc(C(F)(F)F)c2)cc1Nc1cnccn1`, the inhibition was 14% (inactive).

Take `CCOc1ccc(C(=O)N/N=C(\c2ccccc2)c2ccccn2)cc1`: the inhibition was -82% (inactive).

As for `COc1ccccc1C(=O)Nc1ccc(C(=O)O)cc1`, the inhibition was -1.4% (inactive).

For the compound `CC(=O)N1CCN(c2ccc(NC(=S)NC(=O)COc3ccc(C(C)(C)C)cc3)cc2)CC1`, the inhibition was 68.1% (active).

Consider `COc1ccc(-n2c(-c3ccc(C)cc3)n[nH]c2=S)cc1`, for which the inhibition is -6.4% (inactive).

For `COc1ccc(-n2c(=O)c(CCC(=O)N(C)Cc3ccccc3C)nc3ccccc32)cc1`, the inhibition is 0.2% (inactive).

In the case of `O=C(O)Cc1sc(NCCc2ccccc2)nc1-c1ccc(F)cc1`, the inhibition is -6.1% (inactive).

As to `O=C(NCc1ccccc1)N1CCOCC1`, the inhibition was -1.5% (inactive).

Regarding `CCN1CCN(Cc2ccc(NC(=O)c3cc(NC(=O)C(=O)c4c[nH]c5ccccc45)cc(OC)c3)cc2C(F)(F)F)CC1`, the inhibition was 5.4% (inactive).

Consider `Cc1cc(C(C)(C)C)cc(C)c1C[n+]1ccc2ccccc2c1`, for which the inhibition is 52.3% (active).

As to `N/C(=N\OC(=O)c1cccc(Cl)c1)c1ccccn1`, the inhibition is -99.8% (inactive).

Consider `CCCCc1c(C)c(C#N)c2nc3ccccc3n2c1NCCN(C)C`, for which the inhibition was -20.8% (inactive).

With `O=C(Oc1cccc2cccnc12)c1cccc([N+](=O)[O-])c1`, the inhibition is 11.2% (inactive).

Consider `Cc1cccc(NC(=O)Cn2c(O)c(N=NC(N)=S)c3ccccc32)c1`, for which the inhibition is -8.5% (inactive).

As for `S=C(Nc1cc(Cl)ccc1Cl)Nn1cnnc1`, the inhibition is 16.1% (inactive).

Turning to `Cc1ccc(NS(=O)(=O)c2cc(NC(=O)c3cc(=O)[nH]c(=O)[nH]3)ccc2Cl)c(C)c1`, the inhibition was 22.6% (inactive).

`COc1cc(CC(=O)Nc2nc(-c3ccc(F)c(F)c3)cs2)cc(OC)c1OC`: the inhibition was 58.7% (active).

`O=C(COc1ccc(Cl)cc1)NNC(=S)NCc1ccccc1`: the inhibition is -20.7% (inactive).

Turning to `O=[N+]([O-])c1ccc(Sc2cccc[n+]2[O-])c2nonc12`, the inhibition is 93% (active).

Regarding `Cc1c(CCC(=O)O)c(=O)oc2c(C)c(OCc3cc4c(cc3Cl)OCO4)ccc12`, the inhibition is 35% (inactive).

In the case of `Cc1ccc(OCC(=O)Nc2ccc(O)c(C(=O)O)c2)cc1C`, the inhibition is 1.5% (inactive).

Consider `O=S(=O)(Nc1cccc(S(=O)(=O)N2CCCCCC2)c1)c1ccccc1`, for which the inhibition was 16.1% (inactive).

Consider `CCc1ccc(NC(=O)CN(C)S(=O)(=O)c2ccc3[nH]c(=O)oc3c2)cc1`, for which the inhibition is 9.7% (inactive).

On to `Cc1ccc(S(=O)(=O)Nc2ccccc2C(=O)N2CCN(C)CC2)cc1`, for which the inhibition is 4% (inactive).

Turning to `COc1ccc(S(=O)(=O)N(Cc2cc3cc(C)ccc3[nH]c2=O)CC2CCCO2)cc1` (configuration not stated), the inhibition was 16.6% (inactive).

Consider `Cc1nc2ccccc2c2oc(C(=O)NCc3ccc4c(c3)OCO4)cc12`, for which the inhibition was 45.9% (inactive).

As to `CN(C)c1ccc(C2N(C(=O)N3CCOCC3)CCN2S(=O)(=O)c2ccccc2)cc1` (configuration not stated), the inhibition was 13.1% (inactive).

As to `O=C(Nc1c(-c2ccccc2)nc2ccccn12)c1ccccc1`, the inhibition was 3.9% (inactive).

Turning to `CCN(CC)c1nc(Nc2ccc([N+](=O)[O-])cc2)nc(N(CC)CC)n1`, the inhibition was 15.7% (inactive).

For the compound `O=C(CCc1nnc(CCCCc2ccccc2)o1)NCCc1cccnc1`, the inhibition was 24.2% (inactive).

Take `Cc1ccc2[nH]c3c(NCc4ccccc4)ncnc3c2c1`: the inhibition was 39.4% (inactive).

As to `CN(C)/N=C/C=C1\CCC/C(=C\c2ccc(F)c(F)c2)C1=O`, the inhibition is 63% (active).

On to `Cc1oc2c(C)c3oc(=O)c(CCC(=O)NCCCCCC(=O)O)c(C)c3cc2c1C`, for which the inhibition is 18.8% (inactive).

`COc1ccc(CCNC(=O)c2ccc3ccccc3n2)cc1OC`: the inhibition is 6.9% (inactive).

For the compound `Cc1ccc(NC(=O)CSc2ncnc3ccccc23)cc1S(=O)(=O)N1CCCCCC1`, the inhibition is 40.3% (inactive).

For `C=CCn1c(C)cc(C2=NNC(=NCc3ccccc3)SC2)c1C`, the inhibition is -78% (inactive).

As to `Cc1cccc(NC(=O)C(Cc2ccccc2)n2cccc2)c1` (configuration not stated), the inhibition was 9.8% (inactive).

`Cc1sc(NC(=O)c2cccc([N+](=O)[O-])c2)c(C(N)=O)c1-c1ccc(C(C)(C)C)cc1`: the inhibition was 7.8% (inactive).

With `CCN(CC)C(=O)c1ccc2c(=O)n(Cc3cccc(Br)c3)c(=S)[nH]c2c1`, the inhibition was 58.7% (active).

As for `O=C(Nc1cccc([N+](=O)[O-])c1)Nc1ccc2c(c1)CCC2`, the inhibition was -35.7% (inactive).

Turning to `CC(C)C(O)(c1ccccc1)C(CN1CCOCC1)c1ccccc1` (configuration not stated), the inhibition is 56.7% (active).

Take `CCOC(=O)N1CCN(C(=O)c2ccc3c(c2)NC(=O)/C(=C/c2ccccc2)S3)CC1`: the inhibition is 9.6% (inactive).

In the case of `CCCCN=C1NN=C(c2ccc3c(c2)OCCO3)CS1`, the inhibition was -57.3% (inactive).

For `CCOc1ccc(N2C(N)=NC(N)=NC2(C)C)cc1`, the inhibition is -5.6% (inactive).

Take `CCOc1ccc(/C=C2\SC(=S)NC2=O)cc1OC`: the inhibition was -106% (inactive).

On to `O=[N+]([O-])c1ccc(-c2cnc3ccccc3n2)cc1`, for which the inhibition is -35.5% (inactive).

Consider `CCc1sc(NC(C)=O)nc1-c1ccccc1`, for which the inhibition is -49.5% (inactive).

`O=C(OC1CCCCC1)c1ccc(NC(=O)C2CCCCC2)cc1`: the inhibition was 8.6% (inactive).

In the case of `Cc1csc2c(N3CCN(C(=O)Nc4ccc(OC(F)(F)F)cc4)CC3)ncnc12`, the inhibition is 10.4% (inactive).

With `COCCCNC(=O)C1CC(=O)OC1c1ccc(OC)c(OC)c1` (configuration not stated), the inhibition was -13% (inactive).

On to `CCc1c(C)nc2c(C)cccc2c1SCCC#N`, for which the inhibition is 12.6% (inactive).

For `CCS(=O)(=O)N1CCN(C(=O)c2cccc(OC)c2)CC1`, the inhibition is 14.1% (inactive).

As to `O=S(=O)(Nc1nc2ccccc2nc1Nc1ccc2c(c1)OCO2)c1ccccc1`, the inhibition was 26% (inactive).

Regarding `O=C(CCl)N(c1ccccc1)C1CCCCC1`, the inhibition was 52.5% (active).

In the case of `Cc1ccc2nc(C)c(CN3CCN(c4ccc([N+](=O)[O-])cc4Cl)CC3)n2c1`, the inhibition was 52.7% (active).

For `COc1cc(CC(=O)Nc2ccc3c(c2)CCC3)cc(OC)c1OC`, the inhibition is 24.2% (inactive).

Regarding `COc1ccccc1C1(O)C(=O)Nc2ccccc21` (configuration not stated), the inhibition was 24.1% (inactive).

`CCN(CC)CCn1c(=S)[nH]c2ccc(Br)cc2c1=O`: the inhibition is 7.1% (inactive).

For `CCCC(=O)NC(c1ccc(C(C)C)cc1)c1ccc2cccnc2c1O` (configuration not stated), the inhibition was 21.9% (inactive).

As to `Cc1ccc(C(=O)CSc2ncnc3sc4c(c23)CCCC4)cc1`, the inhibition is 30.2% (inactive).

`Cc1cc(C(=O)COC(=O)c2ccc(O)cc2)c(C)n1CC1CCCO1` (configuration not stated): the inhibition is -113% (inactive).

As to `O=C(CN(Cc1cccs1)C(=O)CNS(=O)(=O)c1ccccc1)NC1CCCC1`, the inhibition was 9.3% (inactive).

In the case of `O=C(NCCc1ccc(Cl)cc1)C1CCCN1C(=O)Nc1ccccc1` (configuration not stated), the inhibition was 13.4% (inactive).

Take `CCCCCc1ccc(-c2ccc(/C=C/C(N)=O)cc2)nc1`: the inhibition is -57.2% (inactive).

On to `Cc1cc(C)cc(OCC(=O)Nc2ccncc2)c1`, for which the inhibition was 29.4% (inactive).

Regarding `CCC(C)(C)c1ccc(OCCCC[n+]2ccccc2)c(C(C)(C)CC)c1`, the inhibition was 12% (inactive).

As to `CSc1ccc(C(=O)C2CCCN(C(=O)CCc3c(C)nn(C)c3C)C2)cc1` (configuration not stated), the inhibition was 50.1% (active).

In the case of `COc1ccc(/C=N/NC(=O)c2sc(C)nc2C)cc1`, the inhibition is 13.6% (inactive).

In the case of `Cc1ccc(-n2c(C)nc3ncnc(-c4ccccc4)c32)cc1`, the inhibition is 17.9% (inactive).

Turning to `CCOc1ccccc1/C=C/C(=O)NCC(=O)N1CCC(N(C)C2CCCCC2C)CC1` (configuration not stated), the inhibition is 9.7% (inactive).

Turning to `O=C(O)CSc1nc2ccccc2s1`, the inhibition was 0.2% (inactive) and -11.4% (inactive).

`O=C(O)c1ccc(-n2c(/C=C/c3ccccc3)nc3ccccc3c2=O)cc1`: the inhibition was -19.9% (inactive).

With `Cc1cc(=O)oc2c(C)c(OC(C)C(=O)Nc3ccc(N4CCC(C)CC4)cc3)ccc12` (configuration not stated), the inhibition was 3.4% (inactive).

On to `c1cc2c(cc1C1=NNC(=NC3CC3)SC1)OCCO2`, for which the inhibition was 85.7% (active).

For `COc1cc2ncnc(NCc3ccco3)c2cc1OC`, the inhibition was -78.1% (inactive).

`COc1ccc(F)cc1CN1CCN(c2ncnc3scc(-c4ccccc4)c23)CC1`: the inhibition is 19.8% (inactive).

For the compound `CN=c1scc(-c2ccccc2F)n1/N=C/c1ccc[nH]1`, the inhibition is 90.4% (active).

On to `O=C(O)c1c2c(nc3ccccc13)/C(=C/c1ccc(O)cc1)CC2`, for which the inhibition is 72.4% (active).

As for `Cc1ccc(S(=O)(=O)Nc2ccccc2-c2ccccc2)cc1`, the inhibition is -12.5% (inactive).

In the case of `O=C(NCCN1CCOCC1)c1ccc(Cl)c(Cl)c1`, the inhibition is -11.3% (inactive).

As for `CCN(CC)C(=O)CNc1ccc(C(F)(F)F)cc1[N+](=O)[O-]`, the inhibition is 4.7% (inactive).

Regarding `CC(NC(=O)Nc1ccccn1)N1C(=O)C2C3C=CC(C3)C2C1=O` (configuration not stated), the inhibition is 15.9% (inactive).

As to `COc1ccc(Nc2nc3ccccc3nc2NS(=O)(=O)c2cccs2)cc1`, the inhibition is 37.8% (inactive).

On to `Cc1ccc(NC(=O)c2cc3ccccc3oc2=O)cc1S(=O)(=O)N(C)C`, for which the inhibition is 85.6% (active).

For `c1ccc(-c2csc3nnc(SCc4ccc5c(c4)OCCO5)n23)cc1`, the inhibition is 33.7% (inactive).
